Screens from PubChem BioAssay.
Only some compounds are listed: those with a hit (about 1.8% of all), similar ones and a draw of the others.
beta cell repl: induces beta-cell replication in MIN6 cells. MIN6 cells proliferation, ATPlite luminescence, 48 h; cells starved in 0.2% serum; 100% = growth in 10% serum. proliferation, % at 10 µM. 330,000 tested, 0.29% active. AID 2380;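 active = compounds whose signal lies at least 3.5 SD above the mean of all wells on their plate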
NRP1-CendR mod: alters CendR peptide binding to human NRP-1; O14786; FAM-RPARPAR peptide binding to NRP-1, fluorescence polarization; inhibition, % at 25 µM; 360,000 tested, 0.85% active; AID 602438;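 active = inhibition or corrected inhibition above about 18%, plus a signal ratio from 0.5 to 1.5, limit read from the data, passing the limit was not always enough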
VLA-4 inh: inhibition in a human VLA-4 binding assay. AID 2557. inhibition, % (about 7 µM as worked out from the volumes in the protocol). 330,000 tested, 0.2% active. VLA-4 expressing cells, ligand binding flow cytometry; in the data active = inhibition above about 50%
A3A deaminase: inhibitors of human APOBEC3A DNA deaminase; 330,000 tested, 0.41% active; inhibition, % at 20 µM; recombinant A3A, FAM/TAMRA ssDNA deamination fluorescence; P31941;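 active = at least 40% inhibition at 20 µM here, with at most 30% in a related deaminase screen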
Target sequence (P31941 whole entry, looked up): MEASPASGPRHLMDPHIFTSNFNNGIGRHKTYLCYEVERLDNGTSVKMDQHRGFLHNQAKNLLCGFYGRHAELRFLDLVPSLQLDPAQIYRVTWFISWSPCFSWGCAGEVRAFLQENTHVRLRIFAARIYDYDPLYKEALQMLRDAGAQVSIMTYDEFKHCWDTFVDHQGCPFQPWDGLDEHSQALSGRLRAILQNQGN
APOBEC3G inh: APOBEC3G (human) deaminase inhibition; 330,000 tested, 0.28% active; Q9HC16; recombinant A3G, ssDNA deamination FAM/TAMRA fluorescence; inhibition, % at 20 µM;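 active = inhibition of at least 40% at 20 µM, with no more than 30% in the related APOBEC3A deaminase screen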
APOBEC3G confirm: APOBEC3G (human) deaminase inhibition, confirmed. shares compounds with APOBEC3G inh. recombinant A3G ssDNA deaminase, UDG/FAM-TAMRA fluorescence. inhibition, % at 20 µM. 890 tested, 72% active;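 active = inhibition reaching a set limit in any replicate at 20 µM, the limit being 80% of the first screen's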
Large screens that a line does not name were inactive (follow-up assays come after a bar, where shown).

O=C(Sc1ccc(Cl)cc1)c1ccccn1	none
CCC1Sc2ccc(S(=O)(=O)N3CCN(c4ccccc4)CC3)cc2NC1=O (centres undefined)	none
COc1cc(NC(=O)CSc2nc3c(c(=O)n(C)c(=O)n3C)n2C)cc(OC)c1	none
CCCCCCNC(=O)N[C@H](C(=O)NCCC[C@H]1CN2C(=NC[C@H]2C)N1CCC(c1ccccc1)c1ccccc1)C(C)O (some centres undefined)	APOBEC3G inh 78.0 (no result: NRP1-CendR mod, VLA-4 inh) | APOBEC3G confirm 72.5
Cn1cnc2c1c(=O)[nH]c(=O)n2C	none (no result: NRP1-CendR mod)
